Measurements from ChEMBL document CHEMBL3988442, “University of Dundee, Small-Polar-MMV Screening Library” (2021).

target: AMP-activated protein kinase, AMPK (Homo sapiens) (UniProt P54646+O43741+P54619+Q9UGJ0+Q9Y478+Q13131+Q9UGI9); assay: AMP-dependent Kinase enzyme assay. An in vitro enzyme assay that detects ADP turnover that is directly proportional to AMPK activity. This uses naive AMPK that is activated during the assay with MK-8722; assay type: functional; parameters: scale not given: direction of the effect not stated beside the values; details: 30 µM

Structure (SMILES)	Percent Effect
CC(C)Oc1ncccc1CNC(=O)NC(C)c1cccs1 (stereo not given)	-3.91%
CCOCCC(=O)N(CCC#N)c1ccc(C)c(C)c1	-0.0952%
Cc1cc(C)c(NC(=O)Nc2cnn(CC(O)CN(C)C)c2)c(C)c1 (stereo not given)	0.923%
Cc1cnn(CCNCC(=O)N2CCN(c3ccccn3)CC2)c1	-14.7%
CN1CCCC1c1ccnc2nccn12 (stereo not given)	6.44%
O=C(COc1ccc(-n2cccn2)nn1)NC1CCCCC1	-0.431%
CN(Cc1csc(-c2cccs2)n1)CC(O)CO (stereo not given)	5.86%
CN1CCC(NC(=O)c2cc(F)cc(Cl)c2O)C1=O (stereo not given)	11.4%
CCN(C)C(=O)c1cccc(S(=O)(=O)NCCc2nc(C)cc(=O)[nH]2)c1	-5.87%
Cc1c(Br)cccc1C(=O)Nc1cc(C(N)=O)n(C)c1	3.87%
COc1ccc(S(=O)(=O)NC(=O)C(C)OC)c(OC)c1 (stereo not given)	-4.37%
COc1ccc(C2CN(c3ncccn3)CCN2C(C)=O)cc1 (stereo not given)	21.2%
CN(CCCc1cnn(C)c1)Cc1cc2n(n1)CCCNC2	-0.861%
CCc1nc(CCNS(=O)(=O)c2cccc(C(=O)N(C)CC)c2)cs1	1%
COc1ccccc1CN(Cc1nc(Cc2ccccc2)no1)C1CC1	12.8%
c1ccc(C2CN(C3CC3)CC3(CCN(Cc4ncc[nH]4)CC3)C2)cc1 (stereo not given)	6.22%
Cc1ccc(OCc2occc2C(=O)N2CCOC(C(=O)O)C2)cc1 (stereo not given)	2.93%
NC(=O)c1ccc(CNC(=O)NCc2cc[nH]n2)cc1	-5.62%
CSCCC(NC(=O)C1CC1)C(=O)N(C)Cc1ccsc1 (stereo not given)	-0.745%
CCc1cccc(C)c1NC(=O)NCCCN(CC)S(C)(=O)=O	22.2%

Structure (SMILES)	Percent Effect
Cc1noc(C(C)C)c1C(=O)N1CCC(n2cccn2)CC1	4.03%
CC(=O)N[C@@H]1CN(C(=O)c2cccc(C(F)(F)F)c2)C[C@H]1O	5.07%
CCc1ccc(CC)c(NCc2cnc(N3CCOCC3)nc2)c1	-6.68%
COCCN1C[C@H]2CC[C@@H]1CN(C(=O)CCc1n[nH]c(C)c1C)C2	-0.161%
COc1cc(Cl)cc(CN2CCCC(N3CCOCC3)C2)c1OC (stereo not given)	4.12%
O=C(Nc1cccc(F)c1)NC1CCN(Cc2ccncc2)CC1	1.71%
Cn1ccnc1-c1cnn(CC(=O)Nc2ccnn2C)c1	-2.32%
COc1ccc(S(=O)(=O)Nc2cccnc2-n2cncn2)cc1C	-0.234%
CCCN1C(=O)[C@H]2CC[C@@H]1CN(S(=O)(=O)c1cccc(Cl)c1)C2	7.5%
CN(CCCOc1ccccc1Cl)C(=O)CN1CCNC1=O	10.2%
O=C(Cn1[nH]c2ccccc2c1=O)N1CCCC(CC2CC2)(C(=O)O)C1 (stereo not given)	-3.39%
CC(C)[C@@H]1CN(C(=O)CCc2ccc(F)cc2)C[C@H]1C(=O)O	-1.24%
CCc1ccc(NC(=O)CCN2CC(n3nc(C)cc3C)C2)cc1	-4.58%
O=S(=O)(Nc1ccc2c(c1)OCCO2)N1CCCCC1	12.8%
CC1(C)CC1(C(=O)N1CC(c2cccnc2)C1)c1ccc(F)cc1 (stereo not given)	3.87%
Cc1ccccc1S(=O)(=O)Cc1nsc(N(C)C)n1	-0.34%
CCc1nn(C)c(Cl)c1CN(CCOC)Cc1cnn(C)c1	5.81%
COc1ccc(OC2CCN(C(=O)c3cnc(C)s3)CC2)cc1	-2.19%
c1ncc(-c2cn(CCSc3cnn[nH]3)nn2)cn1	-3.28%
COc1cc(C(=O)O)ccc1OCC(=O)NCCc1ccccc1	2.55%
